NPC1 prom act: activates the NPC1 promoter; Huh7 NPC1 promoter luciferase reporter, 24 h; Potency, µM (top dose mostly 9.22 µM), without a hit: top-dose activation, usual class: activators; AID 485313; hit rate 2.4% among 320,000; note: % of control where 0% means no effect; nearly all actives have a fitted effect of over 60% in size
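In 1536-well qHTS, Huh7 cells harboring an NPC1 promoter–luciferase construct received compound for 24 h; activation was quantified by luminescence following luciferase reagent addition.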
Rab9 prom act: activates the Rab9 promoter. Huh7 Rab9 promoter-luciferase reporter, luminescence, 24 h. Potency, µM (titrated, usually from 9.22 µM), for the others: at the top dose activation, negative = inhibition, usual class: activators. hit rate 2.8% among 320,000. AID 485297; note: % of control where 0% means no effect; nearly all actives have a fitted effect of over 60% in size
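Using Huh7 cells stably transfected with Rab9 promoter–luciferase, compounds were incubated 24 h at 37 °C, 5% CO2; luciferase luminescence was read 10 min after reagent addition.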
ELG1 genotoxic: genotoxicity induction in ELG1-luciferase HEK293T cells; HEK293T ELG1-luciferase reporter, luminescence, 16 h; Potency, µM (top dose mostly 46 µM), for the others: at the top dose activity change, positive = activation, usual class: activators; hit rate 1.3% among 330,000; AID 504466; note: % of control where 0% means no effect; nearly all actives have a fitted effect of over 60% in size
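Genotoxicity was scored as increased ELG1-luciferase reporter signal, measured by ONE-Glo luminescence (30 min, room temperature). Compound or vehicle exposure of the HEK293T reporter cells lasted 16 hr at 37°C.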
SMN2 splice up: SMN2 splice variant enhancement; HEK293 SMN2-luciferase splicing reporter, luminescence, 30-36 h; Potency, µM (top dose mostly 46.1 µM), for the others: at the top dose activity change, positive = activation, most hits filed as activators; hit rate 2.8% among 210,000; AID 1458; note: % of control where 0% means no effect; nearly all actives have a fitted effect of over 55% in size
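HEK293 cells carry an SMN2 minigene-luciferase reporter in which exon 7 inclusion puts luciferase in frame. Cells were seeded at 2000 cells/well, attached for 10-12 hours, then exposed to compounds for 30-36 hours at 37C before ONE-Glo luminescence.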
FLuc modulator: inhibits or activates purified firefly luciferase, miR-21 counter-screen | purified FLuc, Km substrates, luminescence inhibition | Potency, µM (doses to about 57.5 µM), for inactives: at the highest dose activity change, negative = inhibition, usual class: inhibitors | hit rate 6.9% among 360,000 | P08659 | AID 588342;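 note: plate controls were vehicle for no effect and reference inhibitor for full effect; nearly all actives have a fitted effect of over 55% in size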
Target sequence (P08659 whole entry, looked up): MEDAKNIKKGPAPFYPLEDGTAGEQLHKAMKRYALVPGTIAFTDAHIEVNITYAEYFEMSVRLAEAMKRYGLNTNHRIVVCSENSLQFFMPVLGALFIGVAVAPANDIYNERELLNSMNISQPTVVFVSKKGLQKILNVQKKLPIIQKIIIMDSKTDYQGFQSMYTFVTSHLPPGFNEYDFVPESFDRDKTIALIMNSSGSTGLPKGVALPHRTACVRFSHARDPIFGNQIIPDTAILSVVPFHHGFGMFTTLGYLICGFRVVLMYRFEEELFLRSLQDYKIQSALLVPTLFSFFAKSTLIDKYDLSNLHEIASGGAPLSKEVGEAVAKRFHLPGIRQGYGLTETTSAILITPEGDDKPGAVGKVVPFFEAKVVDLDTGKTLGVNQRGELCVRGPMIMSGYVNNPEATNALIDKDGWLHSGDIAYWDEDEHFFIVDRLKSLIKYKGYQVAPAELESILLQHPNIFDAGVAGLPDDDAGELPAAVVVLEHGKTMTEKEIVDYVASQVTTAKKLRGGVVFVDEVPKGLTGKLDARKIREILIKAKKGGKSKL
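Purified P. pyralis luciferase (10nM final) with 10uM D-luciferin and 10uM ATP (Km levels) in 50mM Tris acetate pH 7.5, 10mM Mg acetate, 0.01% Tween-20, 0.05% BSA; qHTS 6-point titration, ~60 µM downward; luminescence read.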
ELG1 repair inh: blocks ELG1-dependent DNA repair in HEK293T cells; HEK293T ELG1-luciferase reporter, luminescence, 16 h; DNA damage induced by 5-fluorouridine; hit rate 2.3% among 330,000; Potency, µM (highest dose often 46.1 µM), inactives show at the highest dose activity change, negative = inhibition, actives largely listed as inhibitors; note: % is set by controls: 0 for no effect and ±100 for the full control effect; nearly all actives have a fitted effect of over 55% in size
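In this reporter screen, reduction of luminescence relative to DMSO vehicle indicated activity. Compounds and 5-fluorouridine were added together to 2,000 cells per well, incubated for 16 hr at 37 °C, then developed with ONE-Glo.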
ELG1 FLuc counter: luciferase inhibition in cell-free luciferin readout for ELG1 hits | shares compounds with ELG1 repair inh | cell-free firefly luciferase luminescence counter-screen, ViewLux | Potency, µM (top dose mostly 46.1 µM), for the others: at the top dose activity change, negative = inhibition, actives largely listed as inhibitors | hit rate 3% among 350 | AID 624247; note: % is set by controls: 0 for no effect and ±100 for the full control effect
ELG1-Luc inh: inhibits ELG1-dependent DNA repair in HEK293T cells, confirmed. HEK293T ELG1-luciferase levels, luminescence; cells co-treated with 5-fluorouridine. shares compounds with ELG1 repair inh. Potency, µM (highest dose often 46.1 µM), without a hit: top-dose activity change, negative = inhibition, usual class: inhibitors. hit rate 68% among 670. AID 624248; note: % is set by controls: 0 for no effect and ±100 for the full control effect; nearly all actives have a fitted effect of over 55% in size
ELG1 MMS Luc: confirmation of human ELG1 repair inhibitors, MMS stimulated. shares compounds with ELG1 repair inh. HEK293T luciferase-tagged ELG1 level, MMS stimulated. Potency, µM (doses to about 46.1 µM), for inactives: at the highest dose activity change, negative = inhibition, actives largely listed as inhibitors. hit rate 53% among 670. AID 624249; note: % is set by controls: 0 for no effect and ±100 for the full control effect; nearly all actives have a fitted effect of over 60% in size
ELG1 5FU viab: confirmation of ELG1 repair inhibitors: viability with 5FU; shares compounds with ELG1 repair inh; 670 tested, under 10 active; AID 624250; Potency, µM (top dose mostly 46.1 µM), inactives show at the highest dose activity change, negative = viability loss, hits mostly cytotoxic; cell viability with 5-FU, ELG1-dependent repair;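 note: ELG1-luc HEK293T cells cotreated with 5-fluorouridine at 10 µM final; viability measured 16 h after compound addition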
ELG1 MMS viab: confirmation of ELG1 repair inhibitors: viability with MMS; Cell viability with MMS, ELG1-dependent DNA repair; hit rate 33% among 670; Potency, µM (doses to about 46.1 µM), inactives show top-dose activity change, negative = viability loss, actives largely listed as cytotoxic; AID 624251; shares compounds with ELG1 repair inh;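 note: ELG1-luc HEK293T cells co-treated with 10 µM MMS; viability read 16 h after compound addition; % is set by controls: 0 for no effect and ±100 for the full control effect; nearly all actives have a fitted effect of over 60% in size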
Cell viab unstim: counter-screen for ELG1 repair inhibitors: unstimulated cell viability; shares compounds with ELG1 repair inh; Potency, µM (titrated, usually from 45.9 µM), without a hit: top-dose activity change, negative = loss of viability, hits mostly cytotoxic; AID 624252; cell viability counter-screen, unstimulated, luminescence; hit rate 8% among 900;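 note: compound exposure lasted 16 hours before reading; % is set by controls: 0 for no effect and ±100 for the full control effect; nearly all actives have a fitted effect of over 55% in size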
FLuc biochem: counter-screen for ELG1 repair inhibitors: firefly luciferase inhibition; shares compounds with ELG1 repair inh; purified firefly luciferase, luminescence counter-screen; Potency, µM (highest dose often 57.5 µM), for inactives: at the highest dose activity, negative = inhibition, usual class: inhibitors; hit rate 10% among 350; AID 624253; note: % is set by controls: 0 for no effect and ±100 for the full control effect
* hit, by the source's call; ? = inconclusive; · = not tested or not shown; [ ] = dose if it differs, or a comment. A selection: hits, their analogues and other compounds. The true share with any hit is near 9.4%. Calls come from the whole dose curve; as a rule, active = well fitted curve in the direction sought with a large enough effect; inconclusive = small, poorly fitted or top-dose-only effect, or another doubt; inactive = no such curve, though single readings can be large; an effect the other way counts as inactive or inconclusive. Potency is the fitted concentration of half-maximal effect.

SMILES	NPC1 prom act	Rab9 prom act	ELG1 genotoxic	SMN2 splice up	FLuc modulator	ELG1 repair inh	ELG1-Luc inh	ELG1 MMS Luc	ELG1 5FU viab	ELG1 MMS viab	Cell viab unstim	others
CC(/C=N/n1c(-c2ccncc2)n[nH]c1=S)=C\c1ccco1	24.8%	2.1%	-12.1%	·	-6.6%	2.59µM*	12.5µM*	6.28µM*	-2.4%	-22.6%	-2.4%
CCCCN(C)CCNC(=O)c1ccc(Cn2c(=O)[nH]c3cc(OC)c(OC)cc3c2=O)cc1	·	·	·	9.7%	-2.0%	·	·	·	·	·	·
COCC(C)OC(=O)c1c(N)n(CC(C)C)c2nc3ccccc3nc12 (centres undefined)	2.3%	1.3%	-0.7%	-0.3%	-0.9%	3.66µM*	4.99µM*	-20.5%	?	0.2%	-1.5%
Cc1ccc2oc(NC(=O)N3CCOCC3)cc(=O)c2c1	3.1%	2.2%	-2.6%	9.7%	-4.5%	3.55µM*	18.6%	14.9%	-2.8%	-5.5%	-12.7%
O=C(N/N=C/c1cc([N+](=O)[O-])ccc1O)Nc1ccccc1	-4.0%	-0.6%	-8.0%	6.4%	?	?	·	·	·	·	·
O=C(/C=C/c1cn(-c2ccccc2)nc1-c1ccc2c(c1)OCCO2)NCCO	-8.6%	1.0%	-12.0%	18.7%	-3.3%	?	·	·	·	·	·
CN(c1ncnc(N)c1[N+](=O)[O-])C1CCCCC1	16.6%	-4.6%	-12.2%[9.26 µM]	·	-3.8%	1.83µM*	3.15µM*	12.5µM*	-8.4%	-5.0%	?
COc1ccc(-c2cc(C(F)(F)F)n3nc(C(=O)Nc4cc(C)on4)cc3n2)cc1OC	-7.8%	2.1%	0.7%	-9.4%	6.5%	3.66µM*	?	-4.3%	?	?	2.7%
O=S(=O)(c1cc(F)ccc1F)N1CCN(c2ncnc3ccccc23)CC1	·	·	-4.0%	·	·	4.61µM*	6.28µM*	2.23µM*	-14.3%	2.5µM*	?
CCOc1ccc2ccccc2c1/C=N/NC(=O)c1cc(C)[nH]n1	-0.3%	-1.3%	-0.3%	·	?	6.0%	·	·	·	·	·
Cc1cc(=O)n(CC(=O)NC(C)c2ccccc2)c2c1c(C)nn2C (centres undefined)	·	·	·	·	1.6%	·	·	·	·	·	·
COc1ccc(NC(=O)c2ccc(C(=O)c3ccccc3)o2)cc1	16.0%	?	-3.1%	-14.4%	?	17.5%	·	·	·	·	·
NC(=O)C1CCN(C(=O)CCSc2ccc(Cl)cc2)CC1	10.6%	22.4%	7.6%	0.8%	-7.4%	?	·	·	·	·	·
COc1ccc(-c2cc(C(F)(F)F)n3ncc(C(=O)NCC4CCCO4)c3n2)cc1OC (centres undefined)	-0.9%	-9.6%	8.5%	-17.9%	-0.5%	0.581µM*	0.889µM*	13.2%	?	-3.1%	-3.5%	ELG1 FLuc counter=9.8%;FLuc biochem=1.8%
CCOc1ccc(NC(=O)Cn2c(CCC(=O)O)ccc2-c2ccc(C)cc2)cc1	·	·	·	-8.6%	-19.5%	·	·	·	·	·	·
Cc1cc(C(=O)CSc2nc3ccccc3c(=O)n2C)c(C)n1CC1CCCO1 (centres undefined)	-38.0%	-33.3%	-6.4%	-96.5%	?	?	·	·	·	·	·
NC(=O)c1ccc(N2CCN(S(=O)(=O)c3cccs3)CC2)c([N+](=O)[O-])c1	·	·	0.6%	·	·	2.31µM*	?	0.996µM*	-6.2%	0.791µM*	12.5µM*
CC(C)(C)C(=O)COc1ccccc1[N+](=O)[O-]	9.7%	2.9%	0.2%	8.8%	2.0%	-4.1%	·	·	·	·	·
Cc1ccc(-c2csc(=Nc3cccnc3)n2CCCn2ccnc2)cc1C	5.3%	-7.1%	-11.8%	-39.8%	-1.5%	2.91µM*	3.97µM*	6.29µM*	-2.7%	9.97µM*	22.3µM*	ELG1 FLuc counter=?;FLuc biochem=1.0%
Cc1cc(NC(=O)c2cnn3c(C(F)(F)F)cc(-c4ccc(Br)cc4)nc23)no1	0.8%	-3.4%	-7.0%	-15.6%	10.2%	14.6µM*	5µM*	-6.9%	?	1.6%	-19.8%	ELG1 FLuc counter=1.6%;FLuc biochem=3.7%
COc1cc(OC)c(-c2cc(C(=O)NCc3ccc(F)cc3)c3c(-c4ccccc4)[nH]nc3n2)cc1OC	·	·	·	·	-3.6%	·	·	·	·	·	·
CN(CC(=O)Nc1ccccc1Cl)CC(=O)Nc1sc2c(c1C(N)=O)CCC2	-3.7%	-4.9%	4.4%	·	0.0%	4.61µM*	15.8µM*	?	9.7%	-5.4%	?
COc1ccc(CNc2ncnc3sccc23)cc1	-21.9%	-29.8%	-17.9%	·	-2.0%	1.83µM*	?	2.81µM*	-0.3%	2.81µM*	?
O=C(CCOc1ccccc1)Nc1ccccc1[N+](=O)[O-]	11.8%	14.8%	12.7%	18.9%	-10.8%	?	·	·	·	·	·

Bioassay records from PubChem BioAssay.
